According to the OligoGym collection:

biological target: SNX29; assay: pooled miR-30 sensor sort-seq; sequence = guide strand; settings: shRNA
Also: reference of the scale not given here.

Sequence | sensor-assay potency score (higher = more potent)
TTCTTTCGTAGGAGCTTGCGAG | -0.569
TTGAGCACCTCGTTCTCTCTGG | -0.561
TTCTGGAGCTGCTTTCTCCGTT | -0.513
TAACTTGTGGTGCAAACTCCTG | -1.57
TTCTTCAGCAATTTCTCCCGGC | 0.0945
TTTCTTTCGTAGGAGCTTGCGA | -0.585
TTTTATCCGGATGTAGACCTGA | 0.194
TTGACCTTCTCTTTTCAGCATC | -0.863
TTGGACTTTGAGCACCTCGTTC | -0.779
AACTTCTCCATCAACACTCCAA | 0.0779
TTCATCGTCTTTTATCCGGATG | -0.658

biological target: SNX32; assay: as above; settings: shRNA

Sequence | sensor-assay potency score (higher = more potent)
TTCTGTAGCTTTTCCCTCGAAG | -0.129
TAAGGAGCTGTCTCCCTGCAGA | -1.06
TACTCCAACAGGAAGGTCCTCT | 0.509
TTTCGAAAAGAGGAGACCCGGC | -0.633
TGCGTCAGAAATCTCCACCTGT | 0.185
TTGAACAGTGAATTTCACCTTG | 0.337
TTTGAGCTCCAGCTCTGCCAGC | -1.19
TTAGCTGGTTGACTTCCTGTGT | 0.0166
TTCGTGCATCGCAACTGTCTTC | -0.785
TGAACAGTGAATTTCACCTTGT | 0.317
AATTTGAGGAAGCTCGTCCTTA | -0.0375

biological target: SOCS2; assay: as above; settings: shRNA

Sequence | sensor-assay potency score (higher = more potent)
TTCTCTTTTACATAGCTGCATT | -0.899
TTAGTAGGTAGTCTGAATGCGA | -0.295
TTTTCCGTCTTGGTATTCGATT | -1.45
TTTGGCTTCATTAACAGTCATA | -0.491
TTAAGCTTGGATTTGACACATA | -1
TTAACAGTCATACTTCCCCAGT | -1.23
TTCGAAGATTAGTTGGTCCAGC | 0.103
TTGCACATCTGAACATAGTAGT | 0.207
TATCCTTGCACATCTGAACATA | -1.25
TATTGTTAGTAGGTAGTCTGAA | 0.147
TAATCTTTTAGTCTTGTTGGTA | -0.175
TAGTAGGTAGTCTGAATGCGAG | -0.794

biological target: SOHLH2; assay: as above; settings: shRNA

Sequence | sensor-assay potency score (higher = more potent)
TAAGATGTCTATTTTTGCCTGG | 0.389
TATGTTTGCAAATAGTTTCTGT | 0.299
TTTGAGGGACATGTTGTCCAGT | -0.779
TATCGTGTCTACATGGATCTTC | 0.657
TTTCTGTACAGTATCAGCCAGG | -0.773
TTGATGGAACTCTCACAGCTTC | -0.632
